# Compound activity as filed in PubChem.
# PGK inhibitor: blocks T. brucei phosphoglycerate kinase; PGK/GAPDH coupled, Kinase-Glo luminescence, 60 min; Potency, µM (series often up to 57.5 µM), for inactives: at the highest dose activity change, negative = inhibition, usual class: inhibitors; 0.043% of 380,000 active; note: % is set by controls: 0 for no effect and ±100 for the full control effect; nearly all actives have a fitted effect of over 60% in size
#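 Recombinant glycosomal PGK reaction used 1,3-bisphosphoglycerate generated in-well by GAPDH (100nM final) in 100mM TEA pH 7.6, 5mM MgCl2, 0.01% Tween-20. After 60 minutes at room temperature, ATP was read by Kinase-Glo Plus luminescence end-point.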
# Chronic BCR inh: inhibitors of chronic active B-cell receptor signaling; 0.05% of 340,000 active; Potency, µM (titrated, usually from 46.1 µM), inactives show at the top dose activity change, negative = inhibition, actives largely listed as inhibitors; ABC-DLBCL IkBa-CBG/CBR reporter, luminescence ratio, 4 h; active = well fitted inhibition curve with a large enough effect in the signal ratio, with a control signal flat, not every such curve was filed as active; inconclusive = small, poorly fitted or top-dose-only effect, or effect the other way, or a change in a side signal; the % refers to the signal ratio;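 note: plate controls were basal doxycycline-induced cells for no effect and cells given 10 µM MG132 for full effect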
#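 Concentration-response series (up to 46 uM) were applied to TMD8 dual-reporter cells for 4 h at 37C with doxycycline. Green/red ratio, after filter-overlap correction, defined %Activity; red signal alone was normalised to basal cells and zero luminescence.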
# RGS4 inh: blocks human RGS4-accelerated GTP hydrolysis | P49798 | Transcreener GDP fluorescence polarization, RGS4-accelerated GTP hydrolysis | Potency, µM (series often up to 114 µM), without a hit: at the highest dose activity change, negative = inhibition, actives largely listed as inhibitors | 0.039% of 390,000 active | AID 504845; note: % is set by controls: 0 for no effect and ±100 for the full control effect; nearly all actives have a fitted effect of over 75% in size
# Target sequence (P49798 whole entry, looked up): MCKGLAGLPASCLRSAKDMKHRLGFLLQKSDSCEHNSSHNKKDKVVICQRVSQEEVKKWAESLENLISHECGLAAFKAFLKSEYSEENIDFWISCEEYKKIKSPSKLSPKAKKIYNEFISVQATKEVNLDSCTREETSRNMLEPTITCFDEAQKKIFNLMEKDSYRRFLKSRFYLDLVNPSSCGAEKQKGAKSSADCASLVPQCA
#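 MLSMR compounds (23 nl, pin-transferred) preincubated 10 min at room temperature with a 500nM (2x) first reagent, then RGS4 at 900nM (2x) plus Transcreener GDP mix added; fluorescence polarization (620/688 nm) read before and after 90 min at 30 °C.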
# Tb PFK inh-1: blocks T. brucei phosphofructokinase | O15648 | T. brucei PFK, ADP-Glo luminescence | Potency, µM (top dose mostly 57.5 µM), without a hit: top-dose activity, negative = inhibition, hits mostly inhibitors | AID 485367 | 0.17% of 330,000 active;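 note: 0% = uninhibited 1x PFK enzyme wells and -100% = no-enzyme wells; nearly all actives have a fitted effect of over 60% in size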
#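 1.25 nM PFK with 0.5 mM F6P and 0.1 mM ATP in 0.1 M TEA pH 8.0, 5 mM MgCl2, incubated 45 min at room temperature; ADP measured by ADP-Glo luminescence; compounds titrated up to 57 uM.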
# USP2a block: inhibitors of human ubiquitin-specific protease USP2a; USP2 core, Ub-CHOP2 coupled fluorogenic reporter, 485/531; Potency, µM (highest dose often 38.3 µM), for inactives: at the highest dose activity change, negative = inhibition, usual class: inhibitors; 0.01% of 330,000 active;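 note: plate controls were DMSO wells for no effect and full inhibition by NEM control for full effect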
# Target sequence (O75604 whole entry, looked up): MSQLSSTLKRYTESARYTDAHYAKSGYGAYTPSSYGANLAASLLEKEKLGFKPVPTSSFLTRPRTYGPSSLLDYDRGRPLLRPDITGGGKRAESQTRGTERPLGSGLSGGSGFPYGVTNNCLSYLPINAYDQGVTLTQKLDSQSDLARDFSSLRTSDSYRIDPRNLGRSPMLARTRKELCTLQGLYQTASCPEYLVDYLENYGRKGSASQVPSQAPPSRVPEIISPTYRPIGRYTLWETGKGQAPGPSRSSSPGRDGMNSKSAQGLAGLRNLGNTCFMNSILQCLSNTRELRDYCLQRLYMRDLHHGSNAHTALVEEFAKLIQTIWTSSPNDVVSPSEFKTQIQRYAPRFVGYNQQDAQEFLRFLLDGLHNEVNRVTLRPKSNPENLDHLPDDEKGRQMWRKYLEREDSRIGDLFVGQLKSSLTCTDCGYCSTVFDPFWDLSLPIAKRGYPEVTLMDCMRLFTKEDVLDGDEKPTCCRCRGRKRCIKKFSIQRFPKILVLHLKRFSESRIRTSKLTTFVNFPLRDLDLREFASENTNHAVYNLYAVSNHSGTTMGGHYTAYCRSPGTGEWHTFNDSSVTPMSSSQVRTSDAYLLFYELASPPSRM
#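 Cell-free coupled assay: 10nM USP2 core preincubated 30min RT with compound in Tris-HCl pH 8.0/CaCl2/CHAPS buffer, then 25nM Ub-CHOP2 and 25nM reporter substrate; fluorescence (Ex 485/Em 531) read after 60min RT, normalized to NEM inhibition, concentration-response curves fitted.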
# Tb PFK KinaseGlo: Tb phosphofructokinase inhibition, orthogonal luminescence | shares compounds with Tb PFK inh-1 | Tb PFK enzyme, ATP depletion, Kinase-Glo Plus luminescence | Potency, µM (top dose mostly 57.5 µM), inactives show at the top dose inhibition | 47% of 1,100 active; calls by dose curve; note: nearly all actives have a fitted effect of over 60% in size
# Tb PFK inh-2: T. brucei PFK enzyme inhibition, hit validation; shares compounds with Tb PFK inh-1; purified T. brucei PFK, ADP-Glo luminescence, 45 min; Potency, µM (series often up to 57.5 µM), for the others: at the top dose activity change, negative = inhibition, hits mostly inhibitors; 41% of 1,100 active; AID 504637;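 note: plate controls were full PFK enzyme control for no effect and no enzyme control for full effect; nearly all actives have a fitted effect of over 60% in size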
# * marks the source's active call; other numbers are inactive results; i = inactive; ? = inconclusive; · = no result shown; [ ] = remark or other dose. An excerpt weighted towards active compounds, which were near 0.25% of everything screened. Unless noted, calls come from the whole dose curve; as a rule, active = well fitted curve in the direction sought with a large enough effect; inconclusive = small, poorly fitted or top-dose-only effect, or another doubt; inactive = no such curve, though single readings can be large; an effect the other way counts as inactive or inconclusive. Potency is the fitted concentration of half-maximal effect.
SMILES,PGK inhibitor,Chronic BCR inh,RGS4 inh,Tb PFK inh-1,USP2a block,Tb PFK KinaseGlo,Tb PFK inh-2
NCCCCCc1nnc(SCc2ccc(Cl)c(Cl)c2)o1,-9.0%,-0.8%,-3.8%,23.9µM*,3.2%,13.5µM*,30.1µM*
Cc1ccc(F)cc1CNC(=O)c1cc(COc2ccc3ncccc3c2)on1,-6.0%,-6.3%,2.9%,3.7%,1.8%,·,·
O=C(c1cccs1)N(Cc1ccco1)c1ccc(O)cc1,·,·,-12.8%,·,·,·,·
COc1ccc(C)cc1NC(=O)c1ccc2c(SCC(=O)O)c3c(nc2c1)CCCC3,-7.0%,3.8%,14.7%,?,0.0%,-29.5%,?
CCn1c(C)nc2cc(C(=O)N/N=C/c3ccc(O)c(O)c3O)ccc21,-12.3%,5.7%,?,?,4.8%,?,?
N#Cc1ccc2ccn(CC(=O)NCc3ccco3)c2c1,-11.9%,-3.0%,-9.8%,21.3µM*,2.8%,13.5µM*,30.1µM*
CNC(=O)c1cnc2sc(N3CCCCCC3)nn2c1=O,-2.3%,·,2.4%,·,·,·,·
Cc1ccc(NC(=O)Cn2sc3nc(C)cc(C)c3c2=O)c(Cl)c1,0.9%,2.6%,-77.2%[11.4 µM],10.7µM*,1.1%,?,6.01µM*
O=Cc1ccc(N2CCCC2)c([N+](=O)[O-])c1,-8.0%,2.8%,-8.9%,-10.0%,2.1%,·,·
Cc1ccc(-c2ccc(C3C(C#N)=C(N)Oc4n[nH]c(C)c43)o2)cc1 (stereo not drawn),6.6%,?,?,?,-1.0%,?,-16.6%
CN(C)c1cc(Nc2ccc(O)cc2)c([N+](=O)[O-])c2nonc12,-3.1%,2.9%,-12.0%[11.4 µM],-0.4%,-3.9%,·,·
Cc1ccc(/C=c2\sc3nc(-c4ccccc4Br)nn3c2=O)o1,-10.8%,3.9%,-43.9%,?,4.0%,·,·
Cc1cc(C)c2c(=O)n(CC(=O)Nc3ccc(Cl)cc3)sc2n1,2.0%,?,?,8.49µM*,0.6%,?,3.79µM*
NS(=O)(=O)c1cccc(NC(=O)COc2ccc([N+](=O)[O-])cc2)c1,9.1%,-0.9%,29.9%,7.57µM*,-6.5%,21.3µM*,13.5µM*
ON=Cc1cccn1-c1ccccc1,-5.2%,8.0%,7.8%,0.0%,-0.9%,·,·
O=C(Cc1ccc(Cl)cc1)N/N=C/c1ccccc1,-6.5%,-6.0%,43.2%,-2.5%,2.7%,·,·
O=C(O)c1cccc(-n2cccc2/C=N/O)c1,?,-13.9%,-2.7%,21.3µM*,-0.1%,?,?
Cc1ccc(C)c(OCC(=O)Nc2cc(C(=O)O)cc(C(=O)O)c2)c1,-7.0%,-0.5%,6.4%,?,1.2%,·,·
Cc1cc(C)c2c(=O)n(CC(=O)Nc3cccc(F)c3)sc2n1,-0.8%,?,-112.1%,7.57µM*,-0.3%,?,4.78µM*
COc1ccc(/C=N\NC(=O)CC(=O)Nc2cccc(Cl)c2)cc1OC,i,-9.5%,7.6%,0.2%,-0.4%,·,·
Nc1nc(SCC(=O)c2ccc(F)cc2)n[nH]1,-6.3%,-0.4%,?,-8.9%,-1.9%,·,·
O=C1OC(/C(=C\Nc2cc(Cl)ccc2O)[N+](=O)[O-])c2ccccc21 (stereo not drawn),-0.5%,1.2%,-23.2%,?,2.0%,2.6%,-12.7%
CC1=C(C(=O)N2CCN(c3ccc(Cl)cc3)CC2)C2(CCC(C)CC2)OC1=O (stereo not drawn),·,·,5.2%,·,·,·,·
CC12CCC=CC1C(c1cccc([N+](=O)[O-])c1)N(Cc1ccccc1)C2=O (stereo not drawn),·,·,-5.8%,·,·,·,·
CC1CC=CC2C1C(=O)N(Cc1ccccc1)C2c1cccc([N+](=O)[O-])c1 (stereo not drawn),·,·,-8.8%,·,·,·,·
SMILES,PGK inhibitor,Chronic BCR inh,RGS4 inh,Tb PFK inh-1,USP2a block,Tb PFK KinaseGlo,Tb PFK inh-2
Cc1ccc(NC(=O)Cn2c(C)cc(C)c(C#N)c2=O)c(Cl)c1,-7.1%,-0.8%,-0.1%,-1.1%,-5.0%,·,·
Cc1ccc(S(=O)(=O)CNC(=S)c2cccc(Cl)c2)cc1,-7.7%,?,-48.1%,?,2.1%,?,30.1µM*
CCOc1ccc(NC(=O)CCc2c(C)nc3c4c(C)cc(C)nc4nn3c2C)cc1,-3.3%,·,-19.7%,·,·,·,·
O=C(O)c1cc(N2N=C(C(F)(F)F)/C(=C/C=C/c3ccco3)C2=O)ccc1Cl,?,?,?,16.9µM*,10µM*,4.78µM*,5.36µM*
COc1ccc(CNc2cccc3[nH]c(C(F)(F)F)nc23)cc1,-2.4%,2.2%,-21.3%[56.9 µM],-1.5%,-1.9%,·,·
CC(=O)Oc1ccc(N2C(=O)C3C4C=CC(CO)(O4)C3C2=O)cc1 (stereo not drawn),-4.6%,?,?,-14.0%,-5.6%,·,·
CCn1cc(/C=N\NC(=O)c2ccc(Cl)cc2)cn1,-7.3%,-5.1%,-23.8%,-0.4%,-1.3%,·,·
Cc1cn2c(=O)cc(COC(=O)c3cccc(NC(=O)COc4ccccc4)c3)nc2s1,i,·,-27.2%,·,·,·,·
Cc1cc(NC2CCCCC2)nc(-n2nc(C)cc2C)n1,·,·,-9.7%[56.9 µM],·,·,·,·
O=C(COC(=O)Cc1ccc(F)cc1)NCc1ccco1,·,-1.7%,-33.6%,?,0.2%,·,·
c1ccc(Cn2nnnc2C(c2ccccc2)N2CCN(Cc3ccncc3)CC2)cc1 (stereo not drawn),·,·,10.8%,·,·,·,·
CNCc1ccccc1Sc1cc(O)ccc1O,-6.3%,?,?,?,0.6%,3.38µM*,8.49µM*
O=C(O)c1cccc(-n2cccc2/C=C2\NC(=O)N(Cc3ccc(F)cc3)C2=O)c1,-26.4%,-0.5%,-22.1%,-5.1%,-1.0%,·,·
CC1(c2ccc(Cl)cc2Cl)NC(=O)N(CC(=O)Nc2ccc3[nH]c(=O)[nH]c3c2)C1=O (stereo not drawn),-8.2%,?,-21.8%,?,0.5%,?,?
CNc1cc(CSC)nc(SCc2ccc(Cl)c(Cl)c2)n1,5.7%[11.5 µM],15.2%,-15.6%,21.3µM*,1.8%,5.36µM*,8.49µM*
CCC(=O)N1CCc2cc(S(=O)(=O)CCC(=O)Nc3ccc(Cl)c(C(F)(F)F)c3)ccc21,4.8%,·,-0.7%,·,·,·,·
Cc1noc(C)c1COc1ccc(C(=O)NNC(=O)c2ccccc2O)cc1,i,-5.3%,-22.6%,5.36µM*,0.0%,7.3%,5.7%
COc1ccc(OC)c(NC(=O)COC(=O)c2cc3c(s2)CCC3)c1,?,-8.9%,-24.3%,?,-6.0%,?,?
CCN(CC)c1ccc(/C=C2\C(=O)N(c3nnc(C)c(=O)[nH]3)N=C2C)cc1,3.0%,6.5%,?,?,2.4%,?,13.5µM*
